Among all 330,000 compounds or so, about 7,700 (2.3%) were called active. Inconclusive results (about 26%) are left out. What follows is part of a selection rich in actives, with near analogues and random picks from the rest. A number with no mark means an inactive call. The call rests on the fitted dose curve; in most records, active means well fitted inhibition curve with a large enough effect; inconclusive means small, poorly fitted or top-dose-only effect, or effect the other way; inactive means flat fitted curve, though single readings scatter.
Assay: qHTS screen for small molecules that inhibit ELG1-dependent DNA repair in human embryonic kidney (HEK293T) cells expressing luciferase-tagged ELG1; further: nearly all actives have a fitted effect of over 55% in size
Details: HEK293T ELG1-luciferase reporter, luminescence, 16 h, DNA damage induced by 5-fluorouridine; series mostly up to 46.1 µM; activity change, negative = inhibition: at the top concentration
In short: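 DMSO vehicle served as the neutral condition. Each well held 2,000 cells given 5-fluorouridine plus compound; after 16 hr at 37 °C/5% CO2, ONE-Glo was added and luciferase measured 30 min later.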
On the % scale 0 is the no-effect control and ±100 the full control effect; potency means the concentration at half of the fitted maximal effect.

In order of rising “activity change, negative = inhibition” value:
1. Cc1cccc(C)c1NC(=O)COC(=O)c1c(C)nn(-c2ccccc2)c1C  -24.2%
2. O=C(c1ccc(Cl)c([N+](=O)[O-])c1)N1CCN(c2ccccc2)CC1  -21.3%
3. O=C(Nc1nnc(-c2ccco2)o1)c1ccc(S(=O)(=O)N2CCOCC2)cc1  -19.6%
4. O=C(Cc1ccccc1Cl)N1CCN(c2ccccn2)CC1  -17.5%
5. O=C(c1cccc(F)c1)N1CCN(c2ccc([N+](=O)[O-])c(N3CCCCC3)c2)CC1  -15.8%
6. COc1ccc(NC(=O)C(C)N2c3cccc4cccc(c34)S2(=O)=O)c(OC)c1 (stereo unspecified)  -15.1%
7. O=C(O)/C=C/c1cn(Cc2ccccc2)nc1-c1cccs1  -14.2%
8. COc1ccc(-n2c(=O)[nH]c3cc(C(=O)NCCc4ccc(OC)c(OC)c4)ccc3c2=O)c(OC)c1  -14.1%
9. COc1ccc(-c2noc(C(C)NS(=O)(=O)c3ccc(NC(C)=O)cc3)n2)cc1 (stereo unspecified)  -13.9%
10. CCc1ccccc1NC(=O)CN(C)C(=O)c1cc(C2CC2)nn1-c1ccccc1  -11.9%
11. O=C(Nc1ccc(N2CCN(C(=O)c3cccs3)CC2)cc1)c1cccnc1Cl  -11.4%
12. CN1CCN(S(=O)(=O)c2ccc(N3CCN(c4ccccc4O)CC3)c([N+](=O)[O-])c2)CC1  -9.8%
13. COc1ccc(NC(=O)CN(C)CC(=O)Nc2cccc(C(F)(F)F)c2)cc1  -9.58%
14. Cn1c(SCC(=O)N/N=C/c2ccc(O)c(O)c2)nc2ccccc21  -9.45%
15. CCOC(=O)CC1(NC(=O)c2cc(COc3cncc(Cl)c3)on2)CCCCC1  -8.66%
16. COCC(C)n1c(SCC(=O)NC2CCCCC2C)nc2ccccc2c1=O (stereo unspecified)  -8.42%
17. Cc1ccc(S(=O)(=O)NCC(=O)N2CCN(c3ccccn3)CC2)cc1  -7.21%
18. O=C(/C=C/c1cn(-c2ccccc2)nc1-c1ccc2c(c1)OCCO2)NCCCN1CCOCC1  -6.31%
19. Cc1ccc(NS(=O)(=O)c2ccc3c(c2)n(C)c(=O)c(=O)n3C)c(C)c1  -5.16%
20. O=C(c1ccc2nc(N3CCOCC3)sc2c1)N1CCN(c2ccc(Cl)cc2)CC1  -4.91%
21. Fc1ccc(/C=N/n2c(COc3ccccc3)n[nH]c2=S)cc1  -4.36%
22. O=C(CNC(=O)C1COc2ccccc2O1)N/N=C/c1cc(Br)c(O)c(Br)c1 (stereo unspecified)  -3.97%
23. N#CC(Cc1cc2ccccc2n1S(=O)(=O)c1ccccc1)OCc1ccccc1 (stereo unspecified)  -3.89%
24. CCn1c2ccc(F)cc2c2nnc(SCCN3CCOCC3)nc21  -3.22%
25. O=C(c1ccccc1)c1ccc(C(=O)N2CCN(c3ccccc3)CC2)cc1  -3.04%
26. CC(C)CC(O)C1CCN(C(=O)CCc2nnc(-c3ccc4c(c3)OCO4)o2)CC1 (stereo unspecified)  -2.7%
27. O=C(c1cc2cc(F)ccc2[nH]1)N1CCN(c2ccc(F)cc2)CC1  -2.05%
28. Cc1ccc(NC(=O)Cn2cnc3c(OCc4ccccc4)ncnc32)cc1C  -1.75%
29. COc1ccccc1/C=C1\SC(=O)N(CCC(=O)N(C)C2CCS(=O)(=O)C2)C1=O (stereo unspecified)  -1.47%
30. CCC1=Nc2cc(C(=O)NCCN3CCCC3)ccc2Sc2ccc(C)cc21  -1.4%
31. NC(N)=Nc1nc(-c2ccccc2)c2cc(Cl)ccc2n1  -0.933%
32. CCC1(CC)NC(=O)N(CC(=O)OCC(=O)c2cc(C)c(C)cc2C)C1=O  -0.913%
33. N#Cc1c(-c2ccccc2)nc(SCc2ccc([N+](=O)[O-])cc2)[nH]c1=O  -0.721%
34. Cc1cc(C)c(S(=O)(=O)NCC(c2ccc3c(c2)OCO3)N2CCOCC2)c(C)c1 (stereo unspecified)  -0.27%
35. CCCN(CCC)CCCNC(=O)CNC(=O)c1nn(-c2ccc(OC)cc2)c(=O)c2ccccc12  -0.0392%
36. CCN(C(=O)CSc1nnnn1-c1ccc(OC)cc1)C1CCS(=O)(=O)C1 (stereo unspecified)  0%
37. Cn1cncc1C#Cc1c(-c2ccsc2)sc2ccccc12  0%
38. Cn1cccc1C(=O)OCC(=O)NCCc1ccccc1  0%
39. CCN(CC(=O)NC(C)C)C(=O)c1cc(S(=O)(=O)N2CCCCC2)ccc1N1CCCCC1  0.278%
40. CN1CCC(N(C)S(=O)(=O)c2ccc(NC(=O)c3cccc(C#N)c3)cc2)CC1  0.329%
41. COc1ccccc1NC(=O)CSc1nnc(CNC(=O)c2ccccc2F)o1  0.554%
42. CCOc1ccc(CCNC(=O)CN2C(=O)NC3(CCc4ccccc43)C2=O)cc1OCC (stereo unspecified)  0.584%
43. COc1ccc(N(CC(=O)NCc2ccc(F)cc2)C(=O)CCC(=O)Nc2nccs2)cc1  0.798%
44. O=C(Nc1ccc(N2CCN(C(=O)C3CC3)CC2)cc1)c1cccs1  0.812%
45. CN(C)C(=O)CCc1ccc2c3c([nH]c2c1)[C@]1(C)[C@@H](C(=O)N2CCCCC2)C[C@H](CC(=O)NCCC2=CCCCC2)C(=O)N1CC3  1.15%
46. CN(C)c1ccc(C2N(C)C(=O)c3ccccc3N2C)cc1 (stereo unspecified)  1.38%
47. Cc1cc(F)ccc1NC(=S)NCCc1ccccc1  1.45%
48. CCn1c(=O)c(=O)n(CC)c2cc(S(=O)(=O)N3CCc4ccccc43)ccc21  3.09%
49. COCCCNC(=O)CNC(=O)c1nn(-c2ccc(OC)cc2)c(=O)c2ccccc12  3.34%
50. Cc1ncn(C23CC4CC(CC(O)(C4)C2)C3)n1  3.68%
51. Cc1cc(OCC(=O)NCC(O)c2ccccc2)c2c(C)c(C)c(=O)oc2c1 (stereo unspecified)  3.77%
52. O=C(CCl)NNc1nc(-c2ccccc2)c2cc(Cl)ccc2n1  4.46%
53. O=C(CSc1nccn1-c1cccc(F)c1)NC1CCCC1  4.69%
54. O=C(Cn1ncc2c3ccccc3n(Cc3ccccc3)c2c1=O)NCCCN1CCOCC1  4.71%
55. Cn1c(CCN2CCCC2)nc2cc(NS(=O)(=O)c3ccccc3)ccc21  5.94%
56. CCCCCCSc1ccc(-c2nc3ccc(Cl)cn3c2NCc2ccccc2)cc1  6.49%
57. COc1cc(C(=O)NCc2nnc(SCC(=O)c3ccc(Cl)cc3)o2)cc(OC)c1OC  7.16%
58. CC1CC(C)CN(S(=O)(=O)c2ccc(C(=O)NN3CCOCC3)cc2)C1 (stereo unspecified)  7.51%
59. CN(C(=O)COc1ccccc1)c1nnc(-c2ccncc2)s1  7.66%
60. CCOc1ncccc1C(=O)OCC(=O)c1c[nH]c2ccccc12  8.6%
61. CC1CN(S(=O)(=O)c2ccc(C(=O)NN3CCN(C)CC3)cc2)CC(C)O1 (stereo unspecified)  8.64%
62. O=C(CCNC(=O)c1ccc(Br)cc1)NCC(c1ccco1)N1CCCCC1 (stereo unspecified)  9.27%
63. CN(C)CCCN(C(=O)COc1ccccc1)c1nc2c(Cl)cccc2s1  9.83%
64. CC1CCCCN1S(=O)(=O)CCNC(=O)c1ccccc1 (stereo unspecified)  10.3%
65. CC(C)C[C@H](NC(=O)N1CC(=O)Nc2ccccc21)C(=O)N[C@H](Cc1ccccc1)C(=O)O  10.5%
66. O=C1CCCc2c1nc(-c1cccc(Cl)c1)n2O  10.7%
67. CN=C(Nc1cccc(S(=O)(=O)N2CCOCC2)c1)c1ccccc1  11.8%
68. O=C(Nc1ccc(S(=O)(=O)Nc2ncccn2)cc1)C12CC3CC(CC(C3)C1)C2  12.4%
69. CCOCCn1[nH]c2ccccc2c1=O  13.6%
70. COc1cccc(NC(=O)c2cc(S(=O)(=O)N3CCc4ccccc43)cn2C)c1  13.6%
71. COC(=O)c1ccc(CSc2ccc(S(=O)(=O)N3CCCCC3)cn2)cc1  14.1%
72. COc1ccc(CCNC(=O)COC(=O)c2cnc(Cl)c(Cl)c2)cc1  14.7%
73. Cc1cccc(-c2nc3ccccc3c(=O)n2NC(=O)Cc2ccc(Cl)cc2)c1  16.5%
74. Cc1ccc(C(=O)CN2C(=O)NC3(CCc4ccccc43)C2=O)c(C)c1 (stereo unspecified)  17.4%
75. COc1ccc(CNC(=O)C[C@H]2C[C@H](C(=O)N3CCOCC3)[C@@]3(C)c4[nH]c5cc(CCC(=O)N(C)C)ccc5c4CCN3C2=O)cc1OC  17.5%
76. CNS(=O)(=O)c1ccc(C(=O)NCC(=O)NCCc2ccc3c(c2)OCCO3)cc1  19.4%
77. O=C(CSc1nc2ccccc2c(=O)n1-c1ccc(F)cc1)NC1CC1  21.9%
78. CCN(CC(=O)Nc1ccccc1C(=O)NC1CC1)Cc1cccs1  27.6%
79. Cc1cccc(NC(=O)c2nnn(-c3cccc(C(F)(F)F)c3)c2N)c1  57.7%

For Cc1ccccc1C(=O)N1CCN(c2ccc(NC(=O)c3cccs3)cc2)CC1, the Potency was 9.2 µM (active).
In the case of O=C(/C=C\c1cn(-c2ccccc2)nc1-c1cccs1)N1CCOCC1, the Potency is reported as 16.4 µM (active).
With COc1ccc(CCN(C(=O)COc2ccccc2)c2nc(-c3ccccc3)cs2)cc1OC the Potency was 23.1 µM (active).
For Clc1ccc2nc(-c3ccccc3)nc(C(Cl)Cl)c2c1, the Potency was 2.31 µM (active).
For COc1cc(NC(=O)c2[nH]cnc2C(N)=O)cc(C(=O)Nc2cccc(C(F)(F)F)c2)c1, the Potency was 5.8 µM (active).
In the case of Cc1nn(-c2ccccc2)c(C)c1/C=N/NC(=O)CSc1nc2ccccc2c(=O)n1-c1ccccc1, the Potency is reported as 16.4 µM (active).
In the case of COc1ccc(-n2nc(C(=O)NCC(=O)Nc3cccc(C)n3)c3ccccc3c2=O)cc1, the Potency is reported as 18.4 µM (active).
With O=C(c1cccc(C(=O)N2CCN(c3ccc(F)cc3)CC2)c1)N1CCN(c2ccc(F)cc2)CC1 the Potency was 18.4 µM (active).
In the case of O=C(c1cc(C(=O)N2CCN(c3ccc(F)cc3)CC2)cc([N+](=O)[O-])c1)N1CCN(c2ccc(F)cc2)CC1, the Potency is reported as 11.2 µM (active).
With CNC(=O)c1ccsc1NC(=O)c1ccc(S(=O)(=O)N2CCc3ccccc32)cc1 the Potency was 18.4 µM (active).
In the case of CC1CN(S(=O)(=O)c2ccc(C(=O)Nc3sccc3C(N)=O)cc2)CC(C)O1 (stereo unspecified), the Potency is reported as 18.4 µM (active).
In the case of O=c1c2cc(Br)ccc2nc(-c2cccc(Cl)c2)n1O, the Potency is reported as 18.3 µM (active).
In the case of CN(C)c1ccc(Nc2c3c4c(cccc4n(C)c2=O)C(=O)c2ccccc2-3)cc1, the Potency is reported as 7.31 µM (active).
With Cc1ccnc(N2CCN(C(=O)CSc3nc4ccccc4nc3N3CCCCC3)CC2)c1 the Potency was 12.6 µM (active).
In the case of CSCc1nnc(NC(=O)c2ccc(S(=O)(=O)N3CCCCC3C)cc2)o1 (stereo unspecified), the Potency is reported as 20.6 µM (active).
For CCC(=O)Nc1ccc(C(=O)CSc2nnc(CNc3ccc(Cl)cc3)o2)cc1OC, the Potency was 11.6 µM (active).
With COC(=O)c1ccc(NC(=O)C23CC4CC(C2)CC(n2cnc(Cl)n2)(C4)C3)cc1 the Potency was 5.8 µM (active).

— PubChem BioAssay AID504467 (National Center for Advancing Translational Sciences (NCATS), 2011)
